These results are taken from PubChem BioAssay (EPA / NIEHS).

Active and inactive are the calls of the source. The calls were made as follows: active = hit-call score of the fitted dose curve at least 0.9, where 1 is the maximum; inactive = score below 0.9.

Sequence of Tumor necrosis factor (Homo sapiens) (P01375 whole entry, looked up): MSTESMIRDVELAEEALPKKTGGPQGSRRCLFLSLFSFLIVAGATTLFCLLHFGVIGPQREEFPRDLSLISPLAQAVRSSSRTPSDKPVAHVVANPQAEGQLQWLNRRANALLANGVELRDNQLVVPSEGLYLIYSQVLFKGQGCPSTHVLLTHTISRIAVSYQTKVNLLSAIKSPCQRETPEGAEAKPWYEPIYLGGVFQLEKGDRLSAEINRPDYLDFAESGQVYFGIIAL

Read-out in the first experiment: Tumor necrosis factor (Homo sapiens) (UniProt P01375)
The experiment is described as follows: BSK_LPS_TNFa: BioMAP Diversity Plus: LPS Assay for Tumour Necrosis Factor alpha (TNFa) Biomarker Activity (AID 2283085).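 As to AC50: TNFa protein level quantified by ELISA in the co-culture.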 As to conditions: primary human HUVEC with PBMC; actives raise or lower the signal. The method, boiled down: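 Primary human vascular co-culture of HUVEC and PBMC; TNFa ELISA 24 h after treatment, analysed as increase or decrease relative to DMSO control.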
In the case of `Cc1ccc2nc3sc(=O)sc3nc2c1`, the result was inactive.
Same read-out and setting: the result for `Nc1c(Oc2ccccc2)cc(O)c2c1C(=O)c1ccccc1C2=O` reads “inactive”; that for `Cc1cc(C)cc(C)c1`, “inactive”.
With `CCN(CC)C(=O)C(Cl)=C(C)OP(=O)(OC)OC`, the result was inactive.
The same measure, in the same setting: the result for `Oc1cccc(-c2ccccc2)c1` reads “inactive”.
For the compound `[Cl][Sn]([c]1ccccc1)([c]1ccccc1)[c]1ccccc1`, the AC50 is 0.134 µM (active).
Turning to `OCCCCO`, the result was inactive.
On to `OCCN(CCO)CCO`, for which the result was inactive.
Consider `CCOC(=O)C(SP(=S)(OC)OC)c1ccccc1` (centres undefined), for which the result was inactive.
In the case of `OC(Cc1ccccc1Cl)(Cn1cncn1)C1(Cl)CC1` (centres undefined), the outcome was inactive.
On to `CCC(C)(C#N)N=NC(C)(C#N)CC` (centres undefined), for which the result was inactive.
Same read-out and setting: the result for `C[C@]12CC[C@@H](O)C[C@@H]1CC[C@@H]1[C@@H]2CC[C@]2(C)C(=O)CC[C@@H]12` reads “inactive”.
Consider `Cc1ccccc1OP(=O)(Oc1ccccc1)Oc1ccccc1`, for which the result was inactive.
The same measure, in the same setting: with `Oc1cc(Cl)c(Cl)cc1Cl` the entry was “inactive”; with `O=C(O)COc1cc(Cl)c(Cl)cc1Cl`, “inactive”; with `Cc1cc(Cl)ccc1OC(C)C(=O)O` (centres undefined), “inactive”.
The same measure, in the same setting: with `O=C(CCl)NCO` the entry was “inactive”.
On the same count and under the same terms, with `Clc1cccc(Cl)c1Cl` the entry was “inactive”.
`Cc1c([N+](=O)[O-])c(C)c([N+](=O)[O-])c(C(C)(C)C)c1[N+](=O)[O-]`: the AC50 is 28 µM (active).
`CC(C)(C)c1cc([N+](=O)[O-])cc(C(C)(C)C)c1O`: the result was inactive.
For `O=C1C=CC(=O)c2ccccc21`, the AC50 is 0.623 µM (active).
Consider `Clc1cccc(Cl)c1`, for which the result was inactive.
Still for that read-out and setting: the result for `O=C(N[C@H]1CN2CCC1CC2)c1ccc2c(c1)OCCO2` reads “inactive”; that for `COCC(=O)N(c1c(C)cccc1C)[C@H](C)C(=O)OC`, “inactive”.
The same measure, in the same setting: with `NC(=O)CCl` the entry was “inactive”; with `Oc1ccc(Cc2ccc(O)cc2)cc1`, “inactive”; with `CCOP(=O)(OCC)OC(=CCl)c1ccc(Cl)cc1Cl`, “inactive”.
Still for that read-out and setting: with `CCCCN(CCCC)C(=S)[S-].CCCCN(CCCC)C(=S)[S-].[Ni+2]` the entry was “inactive”.
As for `O=C(Cc1ccccc1)OCCc1ccccc1`, the outcome was inactive.
`O=[N+]([O-])c1ccc(Nc2ccccc2)cc1`: the AC50 was 32.5 µM (active).
Turning to `COc1ccccc1N`, the outcome was inactive.
Regarding `N#Cc1cccnc1`, the outcome was inactive.

Read-out in a further experiment: CD38, CD38 (gene 952)
Kind of experiment: BSK_SAg_CD38: BioMAP Diversity Plus: SAg Assay for CD38 Biomarker Activity (AID 2283087). As to conditions: primary human HUVEC with PBMC; actives raise or lower the signal. The gist of the method:
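Fluorescence ELISA of cell-surface CD38 served as the read-out, with either increase or decrease fitted against DMSO controls. Cells were a human umbilical vein endothelium plus PBMC co-culture under SEB/TSST-1 stimulation, measured 24 h after dosing.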
Turning to `Cc1ccc2nc3sc(=O)sc3nc2c1`, the concentration at half-maximal activity (AC50) is 6.68 µM (active).
Same read-out and setting: with `Nc1c(Oc2ccccc2)cc(O)c2c1C(=O)c1ccccc1C2=O` the figure was 10 µM (active).
On to `Cc1cc(C)cc(C)c1`, for which the outcome was inactive.
Turning to `CCN(CC)C(=O)C(Cl)=C(C)OP(=O)(OC)OC`, the outcome was inactive.
As for `Oc1cccc(-c2ccccc2)c1`, the outcome was inactive.
With `[Cl][Sn]([c]1ccccc1)([c]1ccccc1)[c]1ccccc1`, the AC50 is 0.141 µM (active).
`OCCCCO`: the outcome was inactive.
As to `OCCN(CCO)CCO`, the outcome was inactive.
On to `CCOC(=O)C(SP(=S)(OC)OC)c1ccccc1` (centres undefined), for which the AC50 was 20 µM (active).
`OC(Cc1ccccc1Cl)(Cn1cncn1)C1(Cl)CC1` (centres undefined): the result was inactive.
Regarding `CCC(C)(C#N)N=NC(C)(C#N)CC` (centres undefined), the outcome was inactive.
Still for that read-out and setting: with `C[C@]12CC[C@@H](O)C[C@@H]1CC[C@@H]1[C@@H]2CC[C@]2(C)C(=O)CC[C@@H]12` the entry was “inactive”.
For `Cc1ccccc1OP(=O)(Oc1ccccc1)Oc1ccccc1`, the AC50 is 20 µM (active).
The same measure, in the same setting: with `Oc1cc(Cl)c(Cl)cc1Cl` the figure was 26.8 µM (active).
For the compound `O=C(O)COc1cc(Cl)c(Cl)cc1Cl`, the result was inactive.
On the same count and under the same terms, the result for `Cc1cc(Cl)ccc1OC(C)C(=O)O` (centres undefined) reads “inactive”; that for `O=C(CCl)NCO`, “inactive”; that for `Clc1cccc(Cl)c1Cl`, “inactive”.
Take `Cc1c([N+](=O)[O-])c(C)c([N+](=O)[O-])c(C(C)(C)C)c1[N+](=O)[O-]`: the half-maximal activity concentration (AC50) is 1.63 µM (active).
For `CC(C)(C)c1cc([N+](=O)[O-])cc(C(C)(C)C)c1O`, the AC50 was 0.332 µM (active).
Still for that read-out and setting: with `O=C1C=CC(=O)c2ccccc21` the figure was 1.04 µM (active).
Regarding `Clc1cccc(Cl)c1`, the outcome was inactive.
On the same count and under the same terms, the result for `O=C(N[C@H]1CN2CCC1CC2)c1ccc2c(c1)OCCO2` reads “inactive”; that for `COCC(=O)N(c1c(C)cccc1C)[C@H](C)C(=O)OC`, “inactive”.
For `NC(=O)CCl`, the result was inactive.
Same read-out and setting: with `Oc1ccc(Cc2ccc(O)cc2)cc1` the entry was “inactive”; with `CCOP(=O)(OCC)OC(=CCl)c1ccc(Cl)cc1Cl`, “inactive”.
In the case of `CCCCN(CCCC)C(=S)[S-].CCCCN(CCCC)C(=S)[S-].[Ni+2]`, the result was inactive.
Turning to `O=C(Cc1ccccc1)OCCc1ccccc1`, the outcome was inactive.
Same read-out and setting: with `O=[N+]([O-])c1ccc(Nc2ccccc2)cc1` the entry was “inactive”; with `COc1ccccc1N`, “inactive”; with `N#Cc1cccnc1`, “inactive”.
